Here are results for 91 molecules from PubChem BioAssay AID504884 (Broad Institute, 2011).

Out of some 360,000 compounds screened, about 230 (0.064%) were called active. What follows is part of a selection rich in actives, with near analogues and random picks from the rest. Unmarked numbers belong to inactive results. Cut-off read from the data, not from the text of the source: active = activity above about 50% (passing the limit was not always enough); inconclusive = no clear call, values can overlap the other calls.

This assay concerns DNA topoisomerase I (Yersinia pestis CO92). The assay is described as follows: Yersinia pestis topoisomerase I inhibitors, primary screen, biochemical, cleavage product accumulation, plate reader, single point (AID 504884). The following applies: Y. pestis Topo-I cleavage product accumulation, at 10 µM, stronger effect = higher value.
In the case of `FC(F)(F)C1CCCN(c2nsc3ccccc23)C1` (stereo unspecified), the activity was 4.11%.

Regarding `Cc1ccc(-n2ncc3c(Nc4cccc(C(=O)O)c4)ncnc32)cc1`, the activity was -7.17%.

For `COc1ccc(/C(=N\O)c2nccc3cc(OC)c(OC)cc23)cc1OC`, the activity is 6.19%. For `Cc1cc(C)c(C2C3=C(Nc4c2c(C)nn4-c2ccccn2)c2ccccc2C3=O)c(C)c1` (stereo unspecified) the value was 0.572%; for `CCOc1ccc(S(=O)(=O)N2CCC(c3ccccc3)CC2)cc1C(=O)O`, -7.32%; for `O=S(=O)(Nc1ccc(Cl)cn1)c1cnc(Cl)c(Br)c1`, 2.02%. Under `O=C(CN1CCC(NC(=O)C2CC2)CC1)Nc1ccccc1[N+](=O)[O-]` stands 2.07%. Under `COCCN(C(=O)CC1CCCCC1)c1c(N)n(CC(C)C)c(=O)[nH]c1=O` stands -3.38%.

Consider `N/C(=N\OC(=O)CCn1cccc(C(F)(F)F)c1=O)c1ccc(OC(F)(F)F)cc1`, for which the activity is 0.341%. Regarding `COCC(C)n1c(C)cc(C(=O)COc2ccc(C)nc2[N+](=O)[O-])c1C` (stereo unspecified), the activity was 8.7%. Regarding `O=C(COc1ccc(F)cc1)N(CC1=CCS(=O)(=O)C1)c1ccccc1`, the activity was 3.66%. For `C[C@H]1CCC(=O)N([C@H](CSc2ccccc2)Cc2ccccc2)CC1` the value was 59.9% (active); for `COc1ccc(CCNC(=O)C(=O)NCC2CCNCC2)cc1OC`, 0.788%; for `O=C(CN1C(=O)COc2ccc(Cl)cc21)N1CCOCC1`, 2.5%.

Turning to `CCN(CC)S(=O)(=O)c1ccc(N2CCOCC2)c(NC(=O)C(C)Oc2ccc(F)cc2)c1` (stereo unspecified), the activity was 18%. For `CCC1(C)NC(=O)N(CC(=O)N2CCN(c3cccc(Cl)c3)CC2)C1=O` (stereo unspecified) the value was 2.38%; for `Cc1c(NC(=O)C(C)OC(=O)c2c3c(nc4ccccc24)CCC(C)C3)c(=O)n(-c2ccccc2)n1C` (stereo unspecified), 3.41%; for `Cc1ccc(CCNC(=O)C2CCN(S(=O)(=O)N3CCCC3)CC2)cc1`, 0.896%. Consider `CCc1ccccc1NC(=S)Nc1cc(OC)c(NC(=O)C(C)C)cc1OC`, for which the activity was -1.32%. For `Cc1ccc2c(c1)C(c1ccccc1)N(C(=O)c1ccc(S(=O)(=O)N3CCOCC3)cc1)CC(=O)N2` (stereo unspecified), the activity is 3.57%. `CC1CCN(S(=O)(=O)c2ccc(NC(=O)C3CC(=O)N(c4ccccc4)C3)cc2)CC1` (stereo unspecified): the activity is 71.3% (active).

In the case of `CCOC(=O)C1CCN(S(=O)(=O)c2ccc3c(c2)N(C)C(=O)CC(=O)N3C)CC1`, the activity was -0.905%. Consider `Cc1nc(-c2ccc(F)cc2)c(CC(=O)N(C)CC(=O)Nc2c(C)cccc2C)s1`, for which the activity is 0.373%. For `CN(C(=O)COC(=O)CCCc1c[nH]c2ccccc12)c1c(N)n(Cc2ccccc2)c(=O)[nH]c1=O` the value was 15%. Under `C[C@H](CO)N1C[C@H](C)[C@@H](CN(C)Cc2ccc(-c3ccccc3)cc2)Oc2ccc(NC(=O)Cn3cnnn3)cc2C1=O` stands 22.5%. Take `CN(CC(=O)N1CCN(c2ccccc2)CC1)S(=O)(=O)c1cccs1`: the activity was 3.69%. For `COC(=O)[C@@H]1C[C@@]2(O)[C@H](O)[C@H](O)[C@H](O)C[C@H]2N1Cc1ccc(C(C)(C)C)cc1` the value was 1.65%. Consider `O=C(CC1C(=O)NCCN1C(=O)c1ccc([N+](=O)[O-])cc1)Nc1cccc(Cl)c1` (stereo unspecified), for which the activity is -5.36%. For `CCN(CC)S(=O)(=O)c1ccc(OC(C)C)c(N)c1` the value was 9.36%; for `O=C(C[n+]1cc(-c2ccc(Cl)c(Cl)c2)n2c1CCC2)c1cccs1`, 5.58%; for `CCCC(C)C(=O)NCc1ccncc1` (stereo unspecified), 3.84%. For `Cc1ccc(OCC(=O)Nc2ccccc2C(=O)NC2CC2)cc1` the value was -5.78%.

For `Cc1ccc(F)cc1S(=O)(=O)Nc1cccc(C(=O)N2CCCC(C(N)=O)C2)c1` (stereo unspecified), the activity is 0.477%. For `Cc1c(CCO)c(=O)[nH]n1C(=O)c1c(F)cccc1F` the value was 11.7%; for `O=C(O)c1cc(S(=O)(=O)NC2CCCc3ccccc32)ccc1O` (stereo unspecified), -3.28%; for `CC(=O)c1nn(-c2ccc(C)cc2)cc1C(=O)c1cccc(Br)c1`, 8.28%.

Consider `CC1CCc2sc(C(=O)NCC(c3ccco3)N3CCCCC3)cc2C1` (stereo unspecified), for which the activity was -2.82%. Consider `CCOc1ccc(NC(=O)CCC(=O)NNC(=O)NC2CCCCC2)cc1`, for which the activity is -4.6%.

With `O=S(=O)(O)c1cc2onnc2c2ccccc12`, the activity was -2.58%. With `CN(C)C(CNC(=O)c1ccc(S(=O)(=O)NCc2ccco2)cc1)c1ccccc1` (stereo unspecified), the activity is 2.31%.

`CC(=O)c1ccc(NC(=O)C2CCCN2S(=O)(=O)c2cccs2)cc1` (stereo unspecified): the activity was -1.65%.

As to `CC(C)(CNC(=O)CNC(=O)C1CCCCC1)N1CCOCC1`, the activity was -0.69%. Under `CCOC(=O)c1[nH]cnc1C(=O)NC1CCCCC1` stands -3.43%; under `CC(=O)c1ccccc1OCc1ccc(C(=O)c2ccccc2)cc1`, 55.1% (active). As to `CC1CC(C)(C)n2c(O)c(N=NC(N)=S)c3cccc1c32` (stereo unspecified), the activity is -5.67%.

In the case of `Cc1nc2c(ncn2-c2ccccc2)c(=O)n1NC(=O)CN1CCCC1`, the activity is -2.1%. In the case of `O=C(NCc1ccccc1)C(c1ccccc1)N(C(=O)c1csnn1)c1ccc(F)cc1` (stereo unspecified), the activity was 26.7%. `Cc1cc(N2CCN(c3ccc(F)cc3)CC2)n2ncnc2n1`: the activity is 1.33%.

For `CC1CCCC(C)N1/N=C/c1ccccc1OC(F)F` (stereo unspecified), the activity is -8.42%.

Regarding `CC(=O)c1cccc(OCC(=O)OCC(=O)Nc2cc(S(=O)(=O)N3CCCCC3)ccc2C)c1`, the activity is 29.7%.

In the case of `Cc1ccccc1-n1nnnc1SCCCC(=O)c1ccc(F)cc1`, the activity is 21.7%.

In the case of `N#Cc1cccc(NC(=O)CCC2CCCC2)c1`, the activity was 0.569%. `CCc1ccccc1NC(=O)CCOc1ccccc1`: the activity was 2.54%. For `CCN(CC)P(=O)(Oc1cccc(C)c1)N(CC)CC` the value was 2.59%; for `O=C(/C=C/c1cnc2ccccc2n1)NC1CCCCCC1`, 7.03%; for `CCc1ccccc1NC(=O)/C(=C/c1ccccc1)c1ccccc1`, 58.2% (active).

As to `CC(OC(=O)c1ccccc1OCc1ccc(Cl)cc1)C(N)=O` (stereo unspecified), the activity is 4.36%. On to `CC(C)Oc1ccc(CN2CCC2(C)C(=O)NCc2ccc(C(F)(F)F)cc2)cc1` (stereo unspecified), for which the activity is 15.8%. Under `COC(=O)CN1C(=O)[C@H]2[C@@H](C3CC3)N3C(=O)CN(Cc4ccc(-c5ccccc5)cc4)C(=O)[C@@]3(Cc3ccccc3)[C@H]2C1=O` stands 35.2%. On to `O=c1c2ccccc2ncn1CCCCOc1ccccc1F`, for which the activity is 5.21%. Under `CCOC(=O)c1cn(Cc2cccc(C)c2)nn1` stands -1.57%; under `Cc1cc(SCC(=O)NCCN2C(=O)CSC2=O)nc2ccccc12`, 2.72%. For `COc1ccc(S(=O)(=O)NCC2CCCN(C(=O)c3occc3C)C2)cc1` (stereo unspecified) the value was 0.202%. Under `CC(C)[C@H](NC(=O)OCc1ccccc1)C(=O)OCc1ccccc1` stands 58.9% (active).

As to `COc1ccc(-n2nc(C(=O)NCC(=O)Nc3cccc(C)n3)c3ccccc3c2=O)cc1`, the activity is 15.2%.

With `COc1ccccc1N1CC(C(=O)Nc2nnc(SCC(=O)NC(C)C)s2)CC1=O` (stereo unspecified), the activity was 6.4%.

Consider `Cc1cc(C)nc(/N=C2\NC(=O)CC(C(=O)O)N2c2ccc(Cl)cc2Cl)n1` (stereo unspecified), for which the activity is -1.83%. Turning to `CCN(CCN(C)C)C(=O)c1ccc2nc(C)c(N(C)C(=O)CCc3ccccc3)n2c1`, the activity is 0.0305%.

Take `COC(=O)[C@H]1C[C@H](OC(=O)NCc2ccccc2)[C@@]2(O)CN(S(=O)(=O)c3ccc(C)cc3)CC2[C@H]1C(=O)OC` (stereo partly specified): the activity was 7.34%. Turning to `Cc1cccc(OC(=O)c2sc3ncn(C)c(=O)c3c2C)c1`, the activity is -1.35%. For `COc1ccc(-n2c(Cc3cccn3C)nnc2SCC(=O)Nc2cc(C)cc(C)c2)cc1`, the activity is 18.8%. Consider `C=C(C)CNc1cc(S(=O)(=O)N2CCOCC2)ccc1Oc1ccccc1`, for which the activity is 23%.

For `O=C(CSc1ncnc2c1oc1ccccc12)NC1CCCC1`, the activity was 2.5%. For `Cc1ccc(S(=O)(=O)N2CCC(Oc3ccc(-n4cnnn4)cc3)CC2)cc1` the value was 9.39%; for `Cc1cc(Cl)c(S(=O)(=O)NCc2cccnc2)cc1OCC(N)=O`, -1.35%.

As to `COc1cc(C(=O)OCCCN2CCOCC2)cc(OC)c1OC`, the activity was -0.169%.

As to `Cc1ccc2nc(-c3ccc(SCC(=O)Nc4cc(C)on4)nc3)[nH]c2c1`, the activity was 1.96%. Turning to `Cc1ccc(S(=O)(=O)N2CCC(C(=O)NCCC3=CCCCC3)CC2)cc1C`, the activity was 51.1% (active). As for `CN(C)c1ccc(C(=S)N2CCN(C(=S)Nc3ccc(Cl)cc3)CC2)cc1`, the activity was 3.46%. For `O=C(NC(c1ccc(Cl)cc1)P(=O)(Oc1ccccc1)Oc1ccccc1)OCc1ccccc1` (stereo unspecified) the value was -6.44%; for `N#CC(C#N)=CN=c1ccn(Cc2ccc(Cl)cc2Cl)cc1`, 1.09%; for `Cc1cccc(OP(=O)(Nc2c(C)n(C)n(-c3ccccc3)c2=O)Oc2cccc(C)c2)c1`, 25.5%.

For `COc1cc(OC)cc(-c2cc3nc(C4CCN(C(=O)OC(C)(C)C)CC4)cc(=O)n3[nH]2)c1`, the activity was 2.04%. As to `CN1CCN(S(=O)(=O)c2cccc(C(=O)Nc3sccc3C#N)c2)CC1`, the activity is -7.33%. Under `CN(C)c1ccc(CNC2C3CC4CC(C3)CC2C4)cc1` (stereo unspecified) stands -0.886%.

As for `COCCCNC(=O)C1CC(=O)N(CCc2ccc(F)cc2)C1` (stereo unspecified), the activity was -2.65%. For `CCOC(=O)c1nn(-c2cccc(C)c2)cc1C(=O)c1ccccc1` the value was 67.3% (active). For `Cc1cc(OCC(=O)NCC(O)c2ccccc2)c2c(C)c(C)c(=O)oc2c1` (stereo unspecified), the activity is -1%.

For `Cc1cc(C(=O)O)c(S(C)(=O)=O)s1`, the activity was -6.33%.

Consider `c1cc2c(cc1C1OCC3C(c4ccc5c(c4)OCO5)OCC13)OCO2` (stereo unspecified), for which the activity is 21.1%.

In the case of `CCN(CC(=O)Nc1cc(Cl)ccc1C)C(=O)CN1C(=O)NC2(CCCC2)C1=O`, the activity was -11.4%.
